FGF22 binding – FGF22 (human) thermal shift binding; Q9HCT0; recombinant FGF22 thermal shift, SYPRO orange fluorescence; percent of sucrose octasulfate shift, DMSO zero; activity (Tm shift, normalised), % at 9.99 µM; 1.5% of 340,000 active; AID 651658;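 active = mean Tm shift, scaled 0 neutral to 100 positive control, at about 1.3% or above, every replicate too, limit read from the data; inconclusive = no clear call, values can overlap the other calls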
Target sequence (Q9HCT0 whole entry, looked up): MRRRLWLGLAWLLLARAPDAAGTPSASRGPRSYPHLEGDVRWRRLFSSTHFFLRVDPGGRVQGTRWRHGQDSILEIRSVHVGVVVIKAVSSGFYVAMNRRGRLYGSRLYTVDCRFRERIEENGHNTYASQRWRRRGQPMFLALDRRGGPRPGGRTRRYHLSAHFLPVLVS
CFTR F508del cor – CFTR F508del correction in bronchial cells; CFBE cells, YFP halide quenching; stimulated with forskolin plus potentiator P3; % fluorescence drop versus neutral controls; activity (quench increase), % at 7.58 µM; 0.36% of 350,000 active;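 active = mean added fluorescence quench of at least 8% versus neutral control, with both replicates also reaching 8%; inconclusive = only one of the mean or replicate conditions met; inactive = mean below 8% and not both replicates reaching 8%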;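 also: cells transiently co-express mutant CFTR-F508del with the halide-sensitive YFP; corrector assay measuring rescue of mutant channel to the surface after 24 h compound exposure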
Vif inh – blocks HIV Vif function; 0.35% of 340,000 active; inhibition, % at 7.49 µM; HEK293T cells, Vif self-association by quenched fluorescence, imaging, 24 h; in the data active = inhibition above about 50%, passing the limit was not always enough; inconclusive = no clear call, values can overlap the other calls; inactive = below about 31%
Active calls of the source: *. Shown are actives, neighbours in structure and some others; about 1.7% of the full set was active somewhere.

Screening COc1ccc2nc(C)cc(SCC(=O)Nc3c(C)cc(C)cc3C)c2c1 returned Vif inh 2.
Cc1ccc(OCC(=O)Nc2sc3c(c2C#N)CC(C)(C)NC3(C)C)cc1 was read as FGF22 binding 43*, CFTR F508del cor -4 and Vif inh 5.
For CC(C)c1cn(CC[C@@H]2CC[C@H](NC(=O)C3CCCCC3)[C@H](CO)O2)nn1 the results were FGF22 binding 0 and CFTR F508del cor 1.
CCCc1c(C(=O)N/N=C(\C)c2ccc(CC(C)C)cc2)nnn1-c1nonc1N was read as FGF22 binding 44*, CFTR F508del cor 0 and Vif inh -3.
`COc1cc(C(=O)NC(=S)Nc2ccc([N+](=O)[O-])cc2C)cc(OC)c1OC` gave FGF22 binding 1 and Vif inh -4.
Screening COc1ccccc1C#Cc1ccc([C@@H]2[C@H]3CN(C(=O)C4CC4)CCCCN3[C@H]2CO)cc1 returned FGF22 binding 0 and CFTR F508del cor -2.
CCC(=O)N(C)C[C@@H]1Oc2ncc(-c3ccc(F)cc3)cc2C(=O)N([C@H](C)CO)C[C@@H]1C was read as FGF22 binding 0 and CFTR F508del cor 1.
For CCCNC(=O)OCc1cccnc1Sc1ccc(C)cc1 the results were FGF22 binding 43*, CFTR F508del cor 1 and Vif inh -6.
`CCC(=O)N1C[C@H](C)[C@@H](OC)CN(C)C(=O)c2ccc(NC(=O)Nc3cccc(F)c3)cc2OC[C@@H]1C` gave FGF22 binding 0 and CFTR F508del cor 2.
`CCCN(C)C[C@H]1OCCCC[C@@H](C)Oc2ccc(NC(=O)Nc3ccccc3)cc2C(=O)N([C@@H](C)CO)C[C@H]1C` gave FGF22 binding -1 and CFTR F508del cor -1.
CCOC(=O)CSc1ncnc2c(C(=O)OCC)c3n(c12)CCC3 was read as FGF22 binding 43*, CFTR F508del cor 0 and Vif inh -5.
`CCOCCOC(=O)C(C)Oc1ccc(Oc2nc(Cl)ccc2Cl)cc1` (stereo not drawn) gave FGF22 binding 43* and CFTR F508del cor 0.
For O=C(c1cccc(C(F)(F)F)c1)C1CCCN(Cc2cccn2-c2ncccn2)C1 (stereo not drawn) the results were FGF22 binding 0, CFTR F508del cor -1 and Vif inh 2.
For O=C(O)CC(NC(=O)C12CC3CC(CC(C3)C1)C2)c1cccc([N+](=O)[O-])c1 (stereo not drawn) the results were FGF22 binding 43* and Vif inh -3.
`COc1cc(/C=C(\C#N)c2nc3ccc(C)cc3[nH]2)c([N+](=O)[O-])cc1OC` gave Vif inh -22.
Screening CC1=C(C(=O)Nc2ccccc2)C(c2ccco2)NC(=O)N1 (stereo not drawn) returned Vif inh 26.
Screening C[C@@H]1CN([C@H](C)CO)C(=O)c2c(c3ccccc3n2C)-c2ccccc2CO[C@@H]1CN(C)C(=O)Nc1ccccc1C(F)(F)F returned FGF22 binding 0, CFTR F508del cor 1 and Vif inh 53*.
CCOC(=O)Nc1sc(C)nc1-c1ccccc1 was read as FGF22 binding 0, CFTR F508del cor -3 and Vif inh 6.
Screening CCCNC(=O)C[C@@H]1CC[C@@H]2[C@H](COC[C@@H](O)CN2Cc2ccc(Cl)c(Cl)c2)O1 returned FGF22 binding 0 and CFTR F508del cor 1.
For CCC(=O)N(C)C[C@H]1Oc2cc(-c3ccc(OC)cc3)ccc2S(=O)(=O)N([C@H](C)CO)C[C@H]1C the results were FGF22 binding 0 and CFTR F508del cor -1.
For COc1ccc(S(=O)(=O)Nc2ccc3c(c2)C(=O)N([C@@H](C)CO)C[C@H](C)[C@H](CN(C)C(=O)C2CCCCC2)OCCCC[C@@H](C)O3)cc1 the results were FGF22 binding 0 and CFTR F508del cor -2.
Screening CC1CCCC(NC(=O)CCN2C(=O)COc3ccccc32)C1C (stereo not drawn) returned FGF22 binding 0, CFTR F508del cor 1 and Vif inh 50*.
Screening Cc1ccc(-c2ccc3c(c2)O[C@@H](CN(C)C(=O)Nc2ccc(F)cc2)[C@@H](C)CN([C@H](C)CO)S3(=O)=O)cc1 returned FGF22 binding 1 and CFTR F508del cor 8.5*.
Screening CCCC#Cc1cnc2c(c1)C(=O)N([C@H](C)CO)C[C@H](C)[C@@H](CN(C)C(=O)NC1CCCC1)O2 returned FGF22 binding 0.
For CC1CC2(C)Oc3ccccc3C3OCC1(CO)C(C)C32 (stereo not drawn) the results were Vif inh 13.

Screens from PubChem BioAssay.
